# About 83,000 compounds went through this panel and 20% of them were active in at least one assay; those are over-represented in the sample as a whole.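 Interpretation: 100, growth as untreated; towards 0, rising growth inhibition; 0, no net growth; 0 to -100, cell death. Compounds scoring below 10 were considered active.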 Activity calls are given as the source filed them.
# System: HL-60(TB) leukemia
# Experiment: NCI-60 one-dose screen, 48 h (100 = growth as untreated, 0 = no growth, -100 = all killed)
# Conditions: 10 µM unless noted
row,SMILES,growth
1,COc1ccc(/C=C(\C#N)c2ccc(OC)cc2)cc1,50.9% (inactive)
2,CCOC(=O)CNC(=O)C1(NC(=O)CNC(=O)OCc2ccccc2)CCCC1,87.5% (inactive)
3,COc1ccc(Nc2ccc3ccccc3c2)cc1,91.3% (inactive)
4,CC(C)(C)OC(=O)N1C/C(=C\c2cccs2)C(=O)/C(=C/c2cccs2)C1,96.7% (inactive)
5,CCCCCN(CCCCC)CCC[C@@H](C)[C@H]1CC[C@H]2[C@@H]3[C@H](OCCCN)C[C@@H]4C[C@H](OCCCN)CC[C@]4(C)[C@H]3C[C@H](OCCCN)[C@]12C,-16.8% (active)
6,Cc1cc(I)nc2ccccc12,88.8% (inactive)
7,CCCOC(=O)Nc1nc2ccc(SCC(C)C)cc2s1,15.9% (inactive)
8,C=CN(C(=O)N1CCN(c2cc3c(cc2F)c(=O)c(C(=O)O)cn3C2CC2)CC1)c1nc(-c2ccccc2)cs1,58.1% (inactive)
9,COc1ccc2c(c1)CCc1c-2n[nH]c1-c1[nH]nc2c1CCc1cc(OC)ccc1-2,23.4% (inactive)
10,COc1cc2c(cc1O)CCc1cc(O)cc(OC)c1-2,76.4% (inactive)
11,COc1ccc(C(=O)/C=C/c2cc(C(=O)c3cc(OC)c(OC)c(OC)c3)ccc2OC)cc1,75.3% (inactive)
12,Cc1nc([P+](c2ccccc2)(c2ccccc2)c2ccccc2)c(N2CCCCC2)o1,-2.68% (active)
13,Cc1ccccc1NC(=O)Cn1cc(CN2CCN(c3ccnc4cc(Cl)ccc34)CC2)nn1,22.2% (inactive)
14,COc1cccc(-c2nn(-c3ccccc3)cc2-c2ccnc(NCCNC(=O)c3ccccc3)c2)c1,25.2% (inactive)
15,Cc1cc2nc(CO)[nH]c2cc1C,89.7% (inactive)
16,Cc1ccc(C2=NN(c3ccc(S(C)(=O)=O)cc3)C(=O)CC2)cc1,-12% (active)
17,Nc1cc(N)c(N)cc1N,29.1% (inactive)
18,Cc1cnc2nc(-c3ccc(N(C)C)cc3)cn2c1,90.7% (inactive)
19,O=C(Nc1ccc(Cl)cc1Cl)Nc1ccc(-c2cccnc2)cc1N1CCC(CO)CC1,6.31% (active)
20,O=c1nc(Nc2nc3ccccc3s2)[nH]c(=O)c2ccccc12,94.4% (inactive)

row,SMILES,growth
1,CCN(CC)CCCN1C(=O)c2c(c(C)c3c(oc4ccc(O)cc43)c2C)C1=O,-5.12% (active)
2,Cc1cccc(C)c1-c1cc(Cc2ccc(Cl)cc2)c(=O)[nH]n1,90.8% (inactive)
3,Cc1ccc(S(=O)(=O)NN/C(N)=N\S(=O)(=O)c2cc(C)c(Cl)cc2SCc2ccccc2)cc1,83.6% (inactive)
4,COc1ccc(-c2nc3ccccn3c2/C=C/C(=O)c2cc(OC)c(OC)c(OC)c2)cc1OC,9.67% (active)
5,CCCCCCCCCCCCCC(=O)C(C)N (centres undefined),14.6% (inactive)
6,CN1CCN(CCCOc2ccc3nc(Nc4ccc(Cl)c(C(F)(F)F)c4)ccc3c2)CC1,63.7% (inactive)
7,Nc1ccccc1NC(=O)c1ccc(CN2CCC/C(=C\c3cccc(Cl)c3)C2=O)cc1,-24.5% (active)
8,O=C(Cn1c[n+](CC(=O)c2ccc([N+](=O)[O-])cc2)c2ccccc21)Nc1cccc2cccnc12,61.9% (inactive)
9,CCCCCCCC/C=C\CCCCCCCCOc1ccccc1CC(=O)NCC[N+]1(C)CCCCC1,-19.6% (active)
10,COc1cc(CCC[P+](c2ccccc2)(c2ccccc2)c2ccccc2)c(OC)c(OC)c1OC,65.7% (inactive)
11,CCCCCCCCn1ccc2cc(NC(=O)Cn3cc(CN4CCN(CC)CC4)nn3)ccc21,63.9% (inactive)
12,O=C(NC1CCCC1)c1ccc(N2CCC(NCc3cccc(C(F)(F)F)c3)CC2)cc1,66.5% (inactive)
13,CNCCNc1nc2ccccc2c2c(=O)c3cc(OC)ccc3sc12,-52.9% (active)
14,NC(=O)c1c(NC(=O)c2ccc(Cl)cc2)sc2c1CCC(=O)C2,48.6% (inactive)
15,NC(=O)c1cc(Cl)ccc1NC(=O)COc1ccccc1,-0.779% (active)
16,COC(=O)N/N=C/c1c[n+]([O-])c2ccccc2[n+]1[O-],97.2% (inactive)
17,Cn1cc(-c2csc(-c3cn(C)c4ccccc34)n2)c2cnccc21,-41.4% (active)
18,CSc1nc2c(c(=O)[nH]1)N=C1c3ccccc3C(=O)C1C(c1ccc(F)cc1)N2 (centres undefined),91.4% (inactive)
19,COc1cccc(CNc2nnc(C)c(C)n2)c1O,95.9% (inactive)

# From PubChem BioAssay (NCI)
